In all, about 2,200 compounds went through this assay and about 2,200 (100%) were called active. So high a share suggests a set chosen from earlier hits. This is one part of the list. Entries with a potency or affinity are not part of this list. Inconclusive results are not listed. No rule for the calls is given here.
Assay: PubChem AID 449748
Conditions: cancer stem cell-like cells viability, luminescence; series mostly up to 19.5 µM; activity change, negative = inhibition: at the top concentration

Structure (SMILES)	activity change, negative = inhibition
CSc1ccccc1C(=O)Nc1cc(C)ccc1C	31.1% (inactive)

Source: PubChem BioAssay AID449748 (Broad Institute, 2010)
